Screens (PubChem)
Shown are actives, neighbours in structure and some others; about 1.2% of the full set was active somewhere.
S aureus QS inh = S. aureus quorum sensing inhibitors, primary screen, RNAIII-GFP reporter, flow cytometry. inhibition, % at 2 µM. S. aureus RN6390 RNAIII-GFP reporter, AIP-induced, flow cytometry 3 h. actives 0.3% (n = 24,000);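 active = share of bacteria positive for the green fluorescent reporter and its mean brightness both inhibited by 50% or more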;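 note: 0% = AIP-stimulated control and 100% = unstimulated bacteria without AIP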
FPR binder = human FPR ligands by binding competition, primary screen, cell-based, FPRL1 counter-screen, flow cytometry. FPR-expressing cells, fluorescent ligand binding. inhibition, % (test concentration not listed). actives 0.74% (n = 24,000). AID 440, 2006;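 note: 0% = buffer wells and 100% = receptor blocker peptide wells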
Target sequence (P21462 whole entry, looked up): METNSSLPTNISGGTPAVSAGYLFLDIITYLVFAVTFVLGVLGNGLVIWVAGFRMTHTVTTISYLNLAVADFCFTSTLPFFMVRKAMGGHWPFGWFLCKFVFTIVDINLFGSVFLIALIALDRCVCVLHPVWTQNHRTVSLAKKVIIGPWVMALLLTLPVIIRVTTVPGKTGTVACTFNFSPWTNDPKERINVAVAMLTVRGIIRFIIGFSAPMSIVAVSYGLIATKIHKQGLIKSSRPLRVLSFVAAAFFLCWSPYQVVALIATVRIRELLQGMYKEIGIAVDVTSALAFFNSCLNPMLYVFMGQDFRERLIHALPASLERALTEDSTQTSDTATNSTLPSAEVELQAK
FPRL1 ligand = human FPRL1 ligands by binding competition, primary screen, cell-based, FPR counter-screen, flow cytometry; N-formyl peptide receptor 2 (Homo sapiens), P25090; FPRL1-expressing cells, fluorescent ligand binding inhibition; AID 441, 2006; actives 0.3% (n = 24,000); inhibition, % (concentration not given with the values);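 note: 0% = buffer alone and 100% = receptor blocker peptide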
Numbers without * were called inactive; . = no result shown; ! = not active in a repeat. Cut-off read from the data, not from the text of the source, unless noted: active = inhibition above about 30%; inconclusive = no clear call, values can overlap the other calls; inactive = below that.

SMILES | S aureus QS inh | FPR binder | FPRL1 ligand
CCN(CC)CCN1C(=O)C(=O)/C(=C(/O)c2c(C)[nH]c(C(=O)OC)c2C)C1c1ccccc1 (configuration not stated) | . | 30* | 16
COc1ccc(NC(=O)C2C(=O)NC3(C)CC2c2ccccc2O3)cc1 (configuration not stated) | -1 | 12 | 30*
COc1cccc(-c2nn(C)c3sc(C(=O)NCc4ccccn4)cc23)c1 | 0 | 7 | 1
Cn1c(Cn2c(=O)sc3ccccc32)nnc1SCc1ccccc1 | 15 | -7 | 4
COc1ccccc1Oc1c(C)oc2c(CN(C)C)c(O)ccc2c1=O | . | 22 | 30*
O=C(CN1C(=O)CCS(=O)(=O)c2ccccc21)Nc1cccc(Cl)c1 | -6 | 12 | 7
O=C1Nc2ccccc2OC1CC(=O)N1CCN(c2cccc(C(F)(F)F)c2)CC1 (configuration not stated) | 1 | 6 | -5
CCC(C)(C(=O)NC1CCCC1)N(CC1CCCO1)C(=O)c1ccc2c(c1)OCO2 (configuration not stated) | 0 | 37* | 2
CCOC(=O)Cc1cc(=O)n2[nH]c(C)c(C#N)c2n1 | . | -15 | -8
Cc1ccc(C2/C(=C(/O)c3ccccc3)C(=O)C(=O)N2CCN2CCOCC2)o1 (configuration not stated) | . | -5 | 0
COc1ccc(C2C(C(=O)c3cccs3)=C(O)C(=O)N2c2nnc(C)s2)cc1OC (configuration not stated) | . | 36* | 27
Cc1ccc(S(=O)(=O)c2c(C)nn(C(C)(C)C)c2OC(=O)c2ccco2)cc1 | -19 | 0 | -2
COCCCN1C(=O)C(=O)/C(=C(/O)c2ccccc2)C1c1ccc(N(C)C)cc1 (configuration not stated) | . | 15 | 1
CC(C)CN(CC(C)C)C(=O)CS(=O)(=O)Cc1ccccc1 | -2 | 63* | -3
O=C(O)c1ccc(S(=O)(=O)Cc2ccccc2)cc1 | -1 | 11 | 3
CCCOc1ccc(/C(O)=C2/C(=O)C(=O)N(CCCn3ccnc3)C2c2cccs2)cc1 (configuration not stated) | . | 6 | 1
COc1ccc(NC(=O)C2=C(C)C(=O)OC23CCC(C)CC3)c(OC)c1 (configuration not stated) | -7 | -1 | -2
CC1Cc2ccccc2N1S(=O)(=O)c1cnc[nH]1 (configuration not stated) | 5 | -11 | -45
Cc1cc(NC(=O)C2CCCCC2)nc2c1c(=O)oc1ccccc12 | -4 | -15 | -15
Cc1nc2c(-c3ccccc3)c(C)nn2c(C)c1CCC(=O)NCc1ccco1 | -1 | 6 | -1
Cc1ccc(S(=O)(=O)c2c(C)nn(C(C)(C)C)c2OC(=O)c2ccc(Br)o2)cc1 | 52* | -4 | 10
CCC(=O)NC(C)C(c1cccs1)N1CCN(c2ccccc2)CC1 (configuration not stated) | 0 | -4 | 47*
Cn1c(=O)n(CCc2ccccc2)c(=O)c2c1nc1n2CCN1Cc1ccco1 | 96* | 2 | -6
CCc1c(C)sc(NC(=O)c2cc(C)on2)c1C#N | 90* | 6 | -3
COc1ccc(S(=O)(=O)Nc2ccccc2SC)cc1C | -1 | -1 | 2
SMILES | S aureus QS inh | FPR binder | FPRL1 ligand
COCCn1nnnc1C(c1ccccc1OC)N1CCc2ccccc2C1 (configuration not stated) | 6 | -3 | 0
CCOC(=O)c1c(NC(=O)C2C3CCC(O3)C2C(=O)O)sc(C)c1-c1ccc(C)cc1 (configuration not stated) | . | 46* | -4
CSc1ccccc1NS(=O)(=O)c1ccccc1 | -14 | 31* | 29
CCOC(=O)Cn1c(=O)oc2cc(S(=O)(=O)Nc3cc(OCC)ccc3OCC)ccc21 | 1 | -6 | -6
Cc1cc(C)cc(OCC(O)CN2C(=O)NC(C)(C)C2=O)c1 (configuration not stated) | 0 | 2 | 0
CCOC(=O)CCCOC(=O)c1ccc(S(=O)(=O)N(C)C)cc1 | -2 | -7 | 1
COCCOC(=O)C1=C(C)NC(=O)N(C(C)=O)C1c1ccc(Cl)cc1 (configuration not stated) | -12 | -5 | -8
O=c1cc(N2CCc3ccccc32)[nH]c(=O)n1Cc1ccc(F)cc1 | -12 | 43* | -9
O=C(NCCCN1CCCC1)c1cccc(N2CCCC2=O)c1 | 1 | 0 | -1
Cc1nn(C)c(C)c1S(=O)(=O)N(CC(=O)NCCN1CCOCC1)c1ccc(C(C)C)cc1 | -2 | -2 | 9
COc1ccc(C(C)NC(=O)C2C(=O)NC3(C)CC2c2ccccc2O3)cc1 (configuration not stated) | 0 | 2 | 1
C=CCOc1nc2c(c(=O)n(C)c(=O)n2C)n1Cc1c(Cl)cccc1Cl | 1 | 2 | -2
O=C(Nc1ccc(F)cc1)N(CCCN1CCOCC1)Cc1cc2cc3c(cc2[nH]c1=O)OCO3 | 10 | -6 | 2
CCOC(=O)c1c(C)oc2c(CC(=O)c3ccccc3)c(Cl)c(O)c(O)c12 | -1 | . | .
CCOc1cccc(C(=O)N(Cc2ccc(F)cc2)C2CCS(=O)(=O)C2)c1 (configuration not stated) | -1 | 3 | 0
CCOC(=O)N1CCC(NC(=O)c2cc3c(C)nc4ccccc4c3o2)CC1 | -2 | 40* | 28
CCCCOc1cc(C(=O)NCCN(CC)CC)c2ccccc2n1 | 4 | 49*! | 0
COc1ccc(-n2c(=O)c3c4c(sc3n3c(C)nnc23)CCCC4)cc1 | 0 | 1 | -3
CCN(CC)c1ccc(NC(=O)C2CCCN(S(=O)(=O)c3cnc[nH]3)C2)c(C)c1 (configuration not stated) | -1 | 0 | -2
CC(=O)NC(Cc1cc(C)ccc1C)C(=O)N1CCN(C(=O)Nc2ccc(C(C)=O)cc2)CC1 (configuration not stated) | 0 | 35* | 7
c1ccc(-c2nc(N3CCCCCC3)nc(-n3ccnc3)n2)cc1 | 19 | 8 | 0
C=CCOc1ccc(C2C(C(=O)c3cccs3)=C(O)C(=O)N2c2nnc(C)s2)cc1 (configuration not stated) | . | 43* | 21
CC(CCc1ccco1)NC(=O)c1cc2c(-c3ccccc3F)nn(C)c2s1 (configuration not stated) | 61* | 3 | 1
CC(=O)c1cc2c(cc1NC(=O)CN1CCCCCCC1)OCO2 | -4 | . | .
COc1ccc(S(=O)(=O)N2CCC(C(=O)Nc3ccccc3C)CC2)c2cccnc12 | 0 | -2 | 1
Cc1cc(O)c(NC(=O)c2ccc(Br)o2)cc1C | 0 | 0 | 3
Cc1ccc(/C(O)=C2\C(=O)C(=O)N(CC(C)O)C2c2cccc(F)c2)cc1 (configuration not stated) | . | -5 | -2
O=C(Nc1ccc(Nc2ccccc2)cc1)c1ccc(Br)o1 | . | 18 | 34*
CCOC(=O)Nc1ccc(OC)cc1S(=O)(=O)N1CCCCC1 | 0 | 63* | 51*
Cn1cccc1Cc1nnc(SCC(=O)Nc2ccc(F)cc2)n1-c1ccc(F)cc1 | -7 | -1 | -1
